# Source: PubChem
# CSC inhib = blocks cancer stem cells; inhibition, % at 7.5 µM; cancer stem cell-like cells viability, luminescence; hit rate 1.1% among 300,000; in the data active = inhibition above about 75%; tested in HMLE shEcad cells
# Mdm2-MdmX inh = human Mdm2/MdmX binding inhibition; O15151+Q00987; SaOS-2 split-luciferase Mdm2/MdmX complementation, luminescence; inhibition, % at 8 µM; hit rate 3% among 330,000; AID 485346;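 active = inhibition of at least 50% at 8 µM in the primary screen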
# 697 NFkB inh = inhibitors of the PMA/ionomycin-induced NF-kB reporter in 697 B cells; 697 B-cell NF-kB luciferase reporter, 16 h; inhibition, % at 4 µM; hit rate 0.33% among 330,000; AID 435022; in the data active = inhibition above about 35%
# Gli-Sufu block = antagonists of Gli-Sufu signaling; Sufu-KO-LIGHT fibroblasts, Gli luciferase reporter luminescence; inhibition, % at 5 µM; hit rate 0.74% among 340,000;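 active = inhibition above about 55%, limit read from the data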;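 also: 0% = DMSO-treated cells and 100% = wells with medium but no cells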
# Jurkat NFkB inh = lowers PMA/ionomycin-induced NF-kB signal in Jurkat cells; hit rate 0.53% among 330,000; AID 435003; inhibition, % at 4 µM; PMA/ionomycin-induced NF-kB luciferase reporter, luminescence; in the data active = inhibition above about 50%
# Beta apoptosis = beta cell apoptosis inhibition; hit rate 0.8% among 300,000; protection from apoptosis, % (test concentration not listed); INS-1E cytokine-induced death, ATP luminescence, 48 h; percent of positive-control rescue, neutral wells zero;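 active = Every replicate reaches about 75%, or at least half do and their mean reaches it too, limit read from the data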;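 also: 0% = cytokine-treated negative control wells and 100% = positive control rescue; higher means more ATP so stronger rescue from cytokine killing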
# Jurkat NFkB conf = lowers PMA/ionomycin-induced NF-kB signal in Jurkat cells; shares compounds with Jurkat NFkB inh; Jurkat NF-kB luciferase, 16 h; inhibition, % at 4 µM; hit rate 27% among 2,700; AID 435020;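 active = inhibition reaching about 45% at 4 µM in either replicate, limit read from the data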;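 also: plate controls were PMA/ionomycin stimulated DMSO wells for no effect and unstimulated DMSO wells for full effect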
# * hit, by the source's call; ? = inconclusive; . = not tested or not shown. Sampled rows, rich in hits. Any-hit rate of the full collection: about 4.5%.
SMILES,CSC inhib,Mdm2-MdmX inh,697 NFkB inh,Gli-Sufu block,Jurkat NFkB inh,Beta apoptosis,Jurkat NFkB conf
N=C(SC1CC(=O)N(c2ccc(F)cc2)C1=O)N1N=C(c2ccccc2)CC1c1ccccc1 (centres undefined),10,25,-17,-15,-13,-3,.
O=C(Nc1nc2c(s1)CCCC2)c1ccc2ncsc2c1,-5,-213,-224,-72,-183,14,-86
Cc1cc(C)n2nc(SCN3C(=O)c4ccccc4C3=O)nc2n1,4,19,9,4,2,-2,.
COc1ccc(C2CC(c3c(O)cc(C)oc3=O)=NCCS2)c(OC)c1 (centres undefined),80*,-18,-32,8,49,.,.
COc1ccc(N2C(=S)N(C(=O)c3ccccc3)C(=Nc3ccccc3)C2=Nc2ccccc2)cc1,4,-106,-225,-118,-176,9,-63
Cc1cc(N(C)C)ccc1N=Nc1ccc2ncccc2c1,10,-118,-183,-92,-165,-5,-105
CC1(C)C2CCC1(C)C(OCCNCCOC(=O)Nc1ccccc1)C2 (centres undefined),0,5,4,-4,0,-2,.
CCOC(=O)c1sc(NNC(=O)c2ccc(C)cc2)nc1C,3,16,-9,-10,0,-4,.
Cc1nc(-c2ccc(NC(=O)c3ccco3)cc2)cs1,?,31,-162,2,52*,18,37
N/C(=N\OC(=O)c1ccc(Cl)cc1)c1ccn[nH]1,-9,-46,-155,-79,-166,4,-59
O=C(N/N=C/c1ccccc1)c1cc(-c2ccc3c(c2)OCO3)n[nH]1,30,28,7,-2,21,12,.
CCOc1ccc(NC(=O)c2cc3c(C)nc4ccccc4c3o2)cc1,32,45,-69,21,60*,13,41
O=C(NCc1cccnc1)/C(=C/c1ccc(-c2cccc(C(F)(F)F)c2)o1)NC(=O)c1ccccc1,1,21,-14,-6,-5,0,.
COc1ccc(-c2c(C)nc3c(-c4ccc(F)cc4)cnn3c2N)cc1,5,32,-207,-9,-183,2,-73
CCOc1cc(CNCCN2CCOCC2)ccc1OCc1ccccc1Cl,61,25,-6,6,6,8,.
COc1ccc(OC)c(Nc2cc(C)nc3ccccc23)c1,34,39,-37,14,67*,3,10
CC(NC(=O)c1cc(-c2ccncc2)nc2ccc(Br)cc12)C1CCCO1 (centres undefined),-6,8,-40,8,9,-4,.
COC(=O)C1Cc2c([nH]c3ccccc23)CN1 (centres undefined),.,-15,-8,-3,53*,4,8
CSCCC(NC(=O)c1ccc(Cl)cc1Cl)C(=O)NNC(=O)c1ccncc1 (centres undefined),-6,9,13,-5,4,-3,.
c1ccc(C(c2ccccc2)c2noc(CN3CCN(C4CCCC4)CC3)n2)cc1,35,10,-14,35,-13,-4,.
Cn1c(N)c(C(=O)COC(=O)c2ccccc2C(=O)c2ccccc2)c(=O)n(C)c1=O,.,-1,13,-2,-14,0,.
CCc1ccc(C2=NN(S(C)(=O)=O)C(c3cccs3)C2)cc1 (centres undefined),-4,-176,-231,-123,-182,3,-65
COc1ccc(Cc2ccccc2C(=O)O)cc1,.,.,.,8,.,.,.
Cn1c(/C=N/Nc2nc3ccccc3[nH]2)nc2ccccc21,33,-132,-239,-64,-171,18,-105
N#CCC(CNc1ncc(C(F)(F)F)cc1Cl)OC(=O)c1ccc(Cl)cc1Cl (centres undefined),1,-11,-5,10,70*,12,11
COc1ccc(C2=NOC(C(=O)NCc3cccs3)C2)cc1OC (centres undefined),52,45,-99,-3,50*,-8,44
Cc1ccc(-n2c(C(C)C)nc3oc4ccccc4c(=O)c3c2=O)cc1,-11,-235,-138,-5,-198,3,-72
CCCn1c(=O)[nH]c(=O)c2c1nc(-c1cc([N+](=O)[O-])ccc1Cl)n2CCOC,0,15,13,-8,2,.,.
CCOC(=O)c1ccc(N2C(=O)c3n[nH]c(C)c3C2c2ccc(OC)cc2)cc1 (centres undefined),-11,29,17,7,-4,2,.
Cc1ccccc1NC(=O)NCc1ccccn1,-2,-4,9,6,15,-5,.
